BAZ2B inh – qHTS Assay for Inhibitors of BAZ2B; Bromodomain adjacent to zinc finger domain protein 2B (Homo sapiens), Q9UIF8; AlphaScreen BAZ2B-H3K14Ac peptide displacement; Potency, µM (titrated, usually from 114 µM), without a hit: at the highest dose activity change, negative = inhibition, most hits filed as inhibitors; actives 4.4% (n = 360,000); AID 504333, 2011; further: on the % scale 0 is the no-effect control and ±100 the full control effect; nearly all actives have a fitted effect of over 60% in size
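Compounds, titrated to a top concentration of 110 uM, were incubated 30 min at room temperature with preformed BAZ2B/acetyl-K14 H3 peptide complex (50 nM each). Proximity signal was measured by AlphaScreen after 20 min with beads.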
Sfp inh – qHTS Assay for Inhibitors of Bacillus subtilis Sfp phosphopantetheinyl transferase (PPTase). AID 1490, 2009. Biochemical Sfp PPTase activity, qHTS. 4'-phosphopantetheinyl transferase ffp (Bacillus subtilis), Q9F4F7. actives 3.5% (n = 310,000). Potency, µM, for the others: largest response in the series, negative = inhibition, hits mostly inhibitors;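 further: the enzyme is Sfp with the accession as filed and its product quenches rhodamine fluorescence; 0% = enzyme reaction without inhibitor and -100% = no enzyme wells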
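Step 1, compound plus 15 nM Sfp-PPTase, 15 min, room temperature. Step 2, add rhodamine-CoA (5 uM) and BHQ-2-YbbR (12.5 uM). Step 3, read 525/598 nm fluorescence at 0 and 30 min.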
HP1b binding inh – HTS for Inhibitors of HP1-beta Chromodomain Interactions with Methylated Histone Tails. Chromobox protein homolog 1 (Homo sapiens), P83916. AlphaScreen HP1-beta / biotin-H3K9me3 peptide binding. Potency, µM (top dose mostly 114 µM), for inactives: at the top dose activity change, negative = inhibition, hits mostly inhibitors. actives 0.56% (n = 390,000); further: nearly all actives have a fitted effect of over 70% in size
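Compound inhibition of the preformed complex between 50 nM HP1-beta and 50 nM biotinylated H3K9me3 peptide was read by AlphaScreen. Buffer was PBS pH 7.4 with 0.01% Tween-20. Incubations ran 30 min at room temperature, with 10 ug/mL donor/acceptor beads.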
G9a block – qHTS Assay for Inhibitors of Histone Lysine Methyltransferase G9a; Histone-lysine N-methyltransferase EHMT2 (Homo sapiens), Q96KQ7; G9a H3K9 monomethylation, AlphaScreen, 2 h; Potency, µM (top dose mostly 102 µM), without a hit: at the highest dose activity, negative = inhibition, actives largely listed as inhibitors; actives 8.8% (n = 350,000); further: on the % scale 0 is the no-effect control and ±100 the full control effect; nearly all actives have a fitted effect of over 75% in size
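AlphaScreen detection with an anti-monomethyl H3K9 antibody quantified product after a 2 h room-temperature reaction containing 500 nM biotinylated H3K9 peptide, 20 µM SAM and 20 nM enzyme, which had been preincubated 15 min with compound.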
JMJD2A Tudor – qHTS Assay for Inhibitors of JMJD2A-Tudor Domain. AlphaScreen JMJD2A-Tudor / H3K4me3 peptide binding. Potency, µM (top dose mostly 114 µM), inactives show at the highest dose activity change, negative = inhibition, actives largely listed as inhibitors. actives 4.4% (n = 390,000). AID 504339, 2011; further: on the % scale 0 is the no-effect control and ±100 the full control effect; nearly all actives have a fitted effect of over 50% in size
Target sequence (O75164 whole entry, looked up, the tested form may be a part): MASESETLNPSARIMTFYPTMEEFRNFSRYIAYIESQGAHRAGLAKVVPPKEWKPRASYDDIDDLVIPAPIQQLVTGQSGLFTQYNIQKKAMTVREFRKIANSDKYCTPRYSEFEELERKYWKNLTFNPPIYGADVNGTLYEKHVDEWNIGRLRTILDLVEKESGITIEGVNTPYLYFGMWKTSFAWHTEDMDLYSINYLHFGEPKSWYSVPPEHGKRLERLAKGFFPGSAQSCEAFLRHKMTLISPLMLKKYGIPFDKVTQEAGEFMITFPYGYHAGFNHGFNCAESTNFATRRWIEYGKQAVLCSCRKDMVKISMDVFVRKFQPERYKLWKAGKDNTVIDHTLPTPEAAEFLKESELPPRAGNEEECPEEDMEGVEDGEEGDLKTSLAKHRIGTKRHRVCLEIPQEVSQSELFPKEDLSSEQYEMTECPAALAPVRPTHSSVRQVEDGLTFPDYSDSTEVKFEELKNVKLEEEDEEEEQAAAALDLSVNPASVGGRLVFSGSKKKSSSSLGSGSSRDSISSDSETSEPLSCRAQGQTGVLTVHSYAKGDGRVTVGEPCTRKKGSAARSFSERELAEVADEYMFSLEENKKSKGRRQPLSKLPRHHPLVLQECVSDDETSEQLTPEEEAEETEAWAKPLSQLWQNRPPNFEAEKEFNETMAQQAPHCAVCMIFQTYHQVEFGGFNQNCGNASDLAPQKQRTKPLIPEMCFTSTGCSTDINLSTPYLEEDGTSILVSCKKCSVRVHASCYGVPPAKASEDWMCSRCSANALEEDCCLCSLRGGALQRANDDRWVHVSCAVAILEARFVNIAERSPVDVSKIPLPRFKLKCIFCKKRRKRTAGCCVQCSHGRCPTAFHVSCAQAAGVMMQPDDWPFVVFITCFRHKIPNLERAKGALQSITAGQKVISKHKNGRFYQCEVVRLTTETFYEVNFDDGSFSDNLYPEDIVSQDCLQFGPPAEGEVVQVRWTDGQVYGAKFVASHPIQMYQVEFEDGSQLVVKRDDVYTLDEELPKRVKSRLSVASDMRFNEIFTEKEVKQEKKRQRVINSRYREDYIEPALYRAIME
* hit, by the source's call; ? = inconclusive; · = no result given; ! = not confirmed by another sample; [ ] = dose if it differs, or a comment. Rows were chosen to be rich in hits. Some 12% of all compounds tested hit in one or more screens of this group. The call rests on the fitted dose curve; in most records, active means well fitted curve in the direction sought with a large enough effect; inconclusive means small, poorly fitted or top-dose-only effect, or another doubt; inactive means no such curve, though single readings can be large; an effect the other way counts as inactive or inconclusive. Potency means the concentration at half of the fitted maximal effect.

SMILES | BAZ2B inh | Sfp inh | HP1b binding inh | G9a block | JMJD2A Tudor
O=C1CC(=O)N(c2cccc(Br)c2)C(=O)N1 | -23% | -7% | 5% | 56µM* | ?
COc1cc2c(cc1OC)-c1c3c(cc4c1[C@@H](C2)N(C)CC4)OCO3 | -34% | -6% | 1% | -15% | ?
CN(C)c1ccc(C(O)P(=O)(OCc2ccccc2)c2ccc(N(C)C)cc2)cc1 (stereo not drawn) | 40µM* | -7% | ? | 15%[12.7 µM] | 89µM*
COc1ccc(C(=O)N/N=C/C23CC[C@@H](O)CC2(O)CC[C@@H]2[C@@H]3CCC3(C)C(C4=CC(=O)OC4)CCC23O)cc1 (stereo partly drawn) | -13% | 0% | -4% | 50µM* | -35%
COc1cc(C(c2c(C)[nH]n(-c3ccccc3)c2=O)c2c(C)[nH]n(-c3ccccc3)c2=O)cc(OC)c1OC | 45µM* | -8% | -8% | 15%[0.501 µM] | ?
CN1C(=O)COc2c(C(=O)N[C@@H]3CN4CCC3CC4)cc(Cl)cc21 | · | -9% | · | · | ·
O=C1NC(=O)N(c2ccccc2)C(=O)/C1=C\c1ccccc1[N+](=O)[O-] | -8% | 22µM* | 12% | 28µM* | -9%
COC(=O)C1=C(c2ccc(F)cc2OCc2ccccc2)C[C@@H]2CC[C@H]1N2C(=O)NCc1ccc(N(C)C)cc1 | 10µM* | · | ? | 19%[2.33 µM] | 22µM*
CC(C)(C)C(=O)Cn1c(NCCCl)nc2ccccc21 | -21% | 8% | 32% | 40µM* | -10%
NC(=O)c1ncn([C@H]2O[C@@H](CO)[C@@H](O)[C@@H]2O)n1 | · | 22% | · | 16%[21.5 µM] | ·
O=C1NO[C@@H]2CN[C@@H](C(=O)O)[C@H]12 | · | -2% | · | · | ·
CCN(CC)C(=O)Cn1cc(S(=O)(=O)CC(=O)NCc2ccc(C)cc2)c2ccccc21 | · | · | 46% | · | -3%
CC1CCCCN1CCNS(=O)(=O)c1ccc2c(c1)oc(=O)n2C (stereo not drawn) | 2% | 11% | 23% | ? | -15%
C=C(C)Cn1c(-c2cccc([N+](=O)[O-])c2)n[nH]c1=S | -16% | -15% | 11% | 13µM* | 8.9µM*
COc1cc([C@@H]2c3cc4c(cc3[C@H](O)[C@H]3COC(=O)[C@@H]23)OCO4)cc(OC)c1OC | · | · | 72% | · | -18%
CC1CC[C@@]2(NC1)OC1CC3C4CC[C@@H]5CC(O)CC[C@@]5(C)C4CC[C@]3(C)C1C2C (stereo partly drawn) | · | 6% | · | -6%[2.33 µM] | ·
O=C1NC(=O)N(c2ccc3c(c2)OCO3)C(=O)/C1=C\c1ccc(-c2ccccc2C(=O)O)o1 | 79µM* | 50µM* | ? | 10µM* | 32µM*
CCOC(=O)c1c(C)n(Cc2ccccc2)c2ccc(O)cc12 | ? | 50µM* | 1% | 32µM* | ?
O=C1NC(=O)N(c2ccccc2)C(=O)/C1=C/c1coc2ccc(O)cc2c1=O | ? | 50µM* | 12% | -114%[59 µM] | ?
COC(=O)C1=C(c2ccc(F)cc2OCc2ccccc2)C[C@@H]2CC[C@H]1N2C(=O)NCc1ccc(Br)cc1 | 2% | · | 38% | 8%[0.501 µM] | -8%
COc1cc(CNc2ccc3[nH]c(=O)[nH]c3c2)ccc1OCc1ccccc1C | -29% | 8% | -25% | ? | -35%
O=C1NC(=O)C2(Cc3ccccc3N3CCCC32)C(=O)N1c1ccc(Cl)cc1 (stereo not drawn) | 12% | -2% | 15% | 20µM* | ?
CCC(=NCc1cc(OC)cc(OC)c1)c1c(O)n(C)c(=O)n(C)c1=O | -5% | 50µM* | 26% | -28%[59 µM] | -23%
Cc1cc(N2C(=O)C3CCCN3C2c2cccc(Cl)c2)no1 (stereo not drawn) | 9% | 5% | 29% | -14%[59 µM] | -35%
COc1cc(C=C2C(=O)NC(=O)NC2=O)ccc1OCc1ccc([N+](=O)[O-])cc1 | · | 32µM* | 21% | 25µM* | 35µM*
SMILES | BAZ2B inh | Sfp inh | HP1b binding inh | G9a block | JMJD2A Tudor
COC(=O)C(N)CCCN=C(N)N[N+](=O)[O-] (stereo not drawn) | · | · | · | 11%[12.7 µM] | ·
CCOC(=O)CC(SP1(=S)OCC2(CCCCC2)CO1)C(=O)OCC (stereo not drawn) | · | · | 68% | · | 36%
CCCCn1c(O)c(/C=C2/C=CC=N2)c(=O)[nH]c1=O | -15% | 14% | 23% | ? | -3%
CC1CCN(C(=O)c2ncn(C)c2C(=O)N2CCC(C)CC2)CC1 | · | · | 13% | · | 22µM*
CN(C)c1ccc([P+](=O)c2ccc(N(C)C)cc2)cc1 | -28% | 5% | 6% | -3% | -17%
O=C1NC(=O)C(=Cc2ccc(Oc3ccc([N+](=O)[O-])cc3)cc2)C(=O)N1 | -35% | 20µM* | -6% | 35µM* | 56µM*
O=c1[nH]c(=S)[nH]c(O)c1/C=N/N1CCOCC1 | 0% | ? | 53% | 50µM* | 6%
N#C/C(=C\c1ccc(O)c(O)c1)C(N)=S | · | 0.18µM* | · | · | ·
O=P(NS(=O)(=O)c1ccc(Br)cc1)(Oc1ccccc1)Oc1ccccc1 | ? | 13% | 13% | -12%[12.7 µM] | -12%
O=C1/C(=C\c2cc3c(cc2Br)OCO3)N2CCC1CC2 | -9% | ? | 12% | 45µM* | -12%
NCC1O[C@@H](O[C@H]2C(O)C(O[C@@H]3C(O[C@H]4OC(CO)C(O)C(O)C4N)C(N)CC(N)[C@H]3O)O[C@@H]2CO)C(N)C(O)C1O (stereo partly drawn) | · | 10% | · | -8%[2.33 µM] | ·
Oc1ccc(C2=CCNCC2)cc1O | · | · | ? | · | 10µM*
CCC1(C)OC(c2ccccc2)=C/C(=C/C=C2C(=O)NC(=O)NC2=O)O1 (stereo not drawn) | 40µM* | -15% | -5% | 50µM* | ?
COc1ccc(-n2c(O)c(/C(C)=N/Nc3ccccc3)c(=O)[nH]c2=O)cc1 | -6% | 0% | 42% | 40µM* | -15%
Nc1ccc2c(c1)Cc1ccccc1-2 | 50µM* | 4% | ? | ? | ?
O=C1CC(=O)N(c2ccc(Cl)cc2Cl)C(=O)N1 | -1% | 2% | 2% | 45µM* | -26%
COc1ccc(C(=O)O)cc1OC | · | 5% | 20% | -58%[2.33 µM] | -7%
O=C(CSc1nc2c([nH]c3ccccc32)c(=O)n1-c1ccccc1)c1ccccc1 | 1% | · | 11%[57 µM] | 12%[59 µM] | ?
CC(C)OC(=O)C(O)(c1ccc(Cl)cc1)c1ccc(Cl)cc1 | · | -2% | · | · | ·
C=CC1CN2CCC1CC2C(OC(=O)OCC)c1ccnc2ccc(OC)cc12 (stereo not drawn) | · | 12% | · | -24%[2.33 µM] | ·
NCC(N)C(=O)c1ccccc1 (stereo not drawn) | · | -3% | · | · | ·
CCCCCCC1CC(C)(C(=O)CNc2nncs2)OC1=O (stereo not drawn) | -32% | -2% | 9% | 14µM* | -13%

High-throughput results as filed in PubChem BioAssay.
